Values joined by “and” are separate entries in the source; they are usually repeats but may differ in a detail not shown here. Identical values can stand only once. Results filed as inconclusive are left out. Active and inactive are the calls of the source.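 Rule for the calls, unless noted: active = normalized viability below 100% at a tested concentration; inactive = the rest.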

The viability is a read-out of living cells in per cent, often relative to untreated cells. The term remaining activity denotes the signal under treatment as a percentage of the control signal. A word on the inhibition: it is the relative decrease from the control value, in per cent.

Experiment [1] is described as follows: P. berghei load reduction in hepatocytes – cell-based, HepG2, luciferase luminescence, HepG2 viability, primary screen (AID 624349; in the data active = parasite load remaining mostly below about 12%, no sharp cut-off; inactive = mostly above about 10%;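 note: 100% = mean of DMSO negative control wells on the same plate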). The following applies: P. berghei liver stage in HepG2, luciferase luminescence, concentration not given here; parasite load remaining: stronger effect = lower value; viability: measured here: HepG2 viability without parasites.
Experiment [2] has as its system Aerobactin synthetase IucA (Klebsiella pneumoniae). The experiment can be described thus: inhibition of K. pneumoniae IucA enzyme – biochemical, Tocris library, absorbance (AID 1345561; call rule not given here;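 note: 100% = enzyme without compound and 0% = no enzyme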). The following applies: purified IucA enzyme assay, absorbance (OD) read-out; stronger effect = lower value;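 tested at 8 µM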.
Experiment [3] can be described thus: viability loss in pontine glioma line – cell-based, SU-DIPG-XIII, MIPE4.0, CellTiter-Glo, qHTS, dose response (AID 1347061; cut-off not given, nearly all actives have AC50 up to about 37 µM;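 note: cells exposed to compound for 48 hours before readout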). Particulars: CellTiter-Glo ATP luminescence. (In general: ATP-based viability assays read luminescence as a measure of living cells.)
A short description of experiment [4]: viability loss in pontine glioma line – cell-based, JHH-DIPG-1, MIPE4.0, CellTiter-Glo, qHTS, dose response (AID 1347062; cut-off not given, nearly all actives have AC50 up to about 27 µM). The following applies: JHH-DIPG-1 viability, CellTiter-Glo ATP luminescence.
Experiment [5] in a line: viability loss in pontine glioma line – cell-based, SU-DIPG-IV, MIPE4.0, CellTiter-Glo, qHTS, dose response (AID 1347063; cut-off not given, nearly all actives have AC50 up to about 30 µM;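 note: compound exposure lasted 48 hours before the viability readout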). Particulars: CellTiter-Glo ATP luminescence.
The nature of experiment [6]: growth inhibition of DIPG cells – cell-based, MIPE5.0 library, qHTS (AID 1347068; cut-off not given, nearly all actives have IC50 up to about 30 µM). The following applies: SU-DIPG-XXV viability. Background: In qHTS, concentration-response curves come from the screen itself.
Experiment [7] can be described thus: MELAS cybrid and Rieske KO viability enhancers – cell-based, MELAS cybrids, Rieske KO mouse fibroblasts, CellTiter-Glo, primary screen (AID 1508586;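 active = mean z-score across replicates of 1.96 or higher in either the MELAS or the Rieske mutant cell line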;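 note: z relative to plate mean and SD of compound and empty wells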). Particulars: low glucose.
Experiment [8] is described as follows: galactose survival enhancers in mitochondrial complex I cybrids – cell-based, galactose medium, ATP luminescence, primary screen (AID 1645843;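 active = z-score of at least 1.8 in each of two replicates, scored against plate mean and spread of sample wells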;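 note: positive z means more ATP and so rescue of galactose-driven cybrid death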). Particulars: complex I mutant cybrid cells, 72 h, stronger effect = higher value.
Experiment [9] in a line: growth inhibition of DIPG cells – cell-based, MIPE4.0 library, CellTiter-Glo luminescence, qHTS (AID 1347066; cut-off not given, nearly all actives have AC50 up to about 30 µM;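 note: cells exposed to compound for 48 hours before readout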). The following applies: SU-DIPG-VI viability, CellTiter-Glo ATP luminescence.
Experiment [10] in a line: viability loss with induced miR-34 in A549 – imaging, A549 dox-inducible miR-34, nuclei and caspase counts, primary screen (AID 1347080;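 active = compounds whose cell count with miR-34 switched on is under 0.7 times the count with it off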). Particulars: A549 miR-34 inducible, Hoechst nuclei count, 48 h.
Experiment [11] can be described thus: compounds altering circadian rhythm period length – cell-based, LOPAC library, luminescence reporter (AID 2774; call rule not given here;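 note: values are relative to mean of DMSO wells on each plate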). The following applies: circadian reporter cells, at 7 µM, actives lie on both sides.
In experiment [12] the test system is Hepatitis C virus NS3 helicase. The experiment can be described thus: blockers of NS3h binding to ssDNA – biochemical, fluorescence polarization, LOPAC1280 library, primary screen (AID 687035; in the data active = inhibition above about 37%). The following applies: Purified HCV NS3 helicase, Cy5-dT15 ssDNA binding fluorescence polarization; stronger effect = higher value; concentration not given here. For orientation: In fluorescence polarisation assays a small probe gives low polarisation when free and higher when bound to something large.

A short description of experiment [13]: compounds altering Cy5-DNA-NS3h complex signal – biochemical, LOPAC1280, artefact control for HCV NS3 helicase inhibitor project (AID 687037; call rule not given here). Particulars: Cy5-DNA-NS3h complex fluorescence interference counterscreen.
The nature of experiment [14]: viability loss in pontine glioma line – cell-based, SU-DIPG-XIII, MIPE5.0, CellTiter-Glo, qHTS, dose response (AID 1347064; cut-off not given, nearly all actives have AC50 up to about 23 µM). The following applies: CellTiter-Glo ATP luminescence.
The nature of experiment [15]: chitosan synthesis blockers in C. neoformans – flow cytometry, Cibacron Brilliant Red staining (AID 1347148; call rule not given here;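 note: compound exposure lasted three days at 37 degrees C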). The following applies: Cryptococcus neoformans chitosan, stronger effect = lower value; at 10 µM unless noted.
Experiment [16] in a line: blockers of cellular phospholipid synthesis – cell-based, LOPAC library, screen 4, primary screen (AID 1347384; call rule not given here). The following applies: animal cells, phospholipid biosynthesis inhibition screen; at 10 µM.
The nature of experiment [17]: JHH-DIPG-1 glioma cell viability, MIPE5.0 library, CellTiter-Glo luminescence, qHTS (AID 1347067; cut-off not given, nearly all actives have AC50 up to about 26 µM;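 note: cells exposed to compound for 48 hours before readout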). Particulars: JHH-DIPG-1 glioma viability, CellTiter-Glo ATP luminescence.
The nature of experiment [18]: compounds altering HSF1 focus formation in cells – imaging, Selleck Cancer Library (AID 1347162; in the data active = plate-normalised HSF1 focus index below about 0.46). The following applies: human cells, HSF1 nuclear foci imaging, at 10 µM; SSMD: measured here: HSF1 foci SSMD mean; cell count: measured here: cell number; plate-normalised HSF1 focus index: stronger effect = lower value.
Experiment [19] is described as follows: drug combination growth inhibition, ovarian cancer – cell-based, oncology-focused library, rucaparib conditional, profiling panel (AID 1508598). The following applies: patient-derived ovarian cancer cells, CellTiter-Glo viability, 144 h, stronger effect = lower value.
Experiment [20] is described as follows: growth inhibition, single agents and combos, ICB984, cell-based, cisplatin or BGB combos, synergistic combos for chromothripsis tumors (AID 1671451; call rule not given here;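 note: cells exposed for 96 hours before readout; 0% = vehicle DMSO and 100% = killing by high DMSO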). The following applies: ICB984 medulloblastoma cells, drug combinations, stronger effect = higher value.
[21] abbreviates: MELAS cybrid survival, CellTiter-Glo 48 h, stronger effect = higher value.
[22] abbreviates: Rieske KO mouse fibroblast survival, CellTiter-Glo 72 h.
Where [23] appears, read: stronger effect = lower value, cell number ratio, induced over uninduced.
Setting [24] is: measured here: relative caspase fold change +Dox/-Dox.
The mark [25] stands for this setting: measured here: total cells with miR-34 induction, stronger effect = lower value.
The mark [26] stands for this setting: measured here: total cells without miR-34 induction.

Regarding `CCCCC[C@H](O)/C=C/[C@H]1[C@H](O)CC(=O)[C@@H]1C/C=C\CCCC(=O)O`, the parasite load remaining in [1] is 43.5% (inactive). Also, the viability in [1] came to 99.5%. Further, the remaining activity in [2] is 127% (inactive). The outcome in [3], in experiment [4], in experiment [5] and in experiment [6] was inactive. The z-score in experiment [7] (setting [21]) is 0.0898 (inactive); in [7] (setting [22]), -0.895; in experiment [8] it was -0.165 (inactive) and 0.63 (inactive).

Turning to `Fc1ccc(Cl)cc1-c1nc(Nc2ccncc2)c2nccnc2n1`, the remaining activity in experiment [2] is 110% (inactive). Besides, the result in [3], in experiment [4], in [5], in experiment [9] and in [6] was inactive. In addition, the fold change in [10] (setting [23]) was 0.904 (inactive); in experiment [10] (setting [24]), 1.34. In addition, the cell count in experiment [10] (setting [25]) was determined as 8670; in [10] (setting [26]), 9590. For the same compound, the z-score in experiment [8] is 1.11 (inactive).

For the compound `COc1cccc(-c2cc(=O)c3ccccc3o2)c1N`, in experiment [11], the period change is -0.07 h (inactive). Also, in [1], the parasite load remaining is 29.3% (inactive). Also, the viability in experiment [1] amounted to 68.4%. Besides, in [12], the inhibition was -1% (inactive). Besides, the fluorescence ratio (interference) in experiment [13] was 1 (inactive). For the same compound, in [2], the remaining activity is 102% (inactive). In addition, the call in experiment [3], in [4], in experiment [14], in [6] and in experiment [16] was inactive. The fold fluorescence in [15] is 6.5 [at 187.1 µM] (inactive). Further, the z-score in experiment [7] (setting [21]) was -0.498 (inactive); in experiment [7] (setting [22]), 1.33; in experiment [8], -0.045 (inactive) and 0.145 (inactive).

On to `O=c1[nH]c(-c2ccc(C(F)(F)F)cc2)nc2c1CSCC2`, for which the remaining activity in experiment [2] is 117% (inactive). For the same compound, the outcome in experiment [4], in experiment [17] and in experiment [6] was inactive. In addition, the fold change in [10] (setting [23]) is 0.924 (inactive) and 0.863 (inactive) and 0.929 (inactive); in experiment [10] (setting [24]), 0.982 and 0.937 and 1.32. In addition, the cell count was 4310 and 5060 and 7820 in [10] (setting [25]); 4660 and 5860 and 8410 in [10] (setting [26]); 7170 in experiment [18]. The SSMD in experiment [18] came to 1.98. In addition, the plate-normalised HSF1 focus index in experiment [18] is 1.12 (inactive). Also, the figures for the z-score in [7] (setting [21]), in experiment [7] (setting [22]) and in experiment [8] were -0.501 (inactive), 0.33 and 0.565 (inactive), respectively. Moreover, the viability was 100% (inactive) in [19] (at 0.000305 µM, OCI-C5x cells, with rucaparib 10 µM, 100% = cells with rucaparib alone); 93.7% (active) in experiment [19] (at 0.000305 µM, OCI-C5x cells, without rucaparib); 98.7% (active) in experiment [19] (at 0.000305 µM, OCI-P5x cells, with rucaparib 20 µM, 100% = cells with rucaparib alone); 103% (inactive) in [19] (at 0.000305 µM, OCI-P5x cells, without rucaparib); 108% (inactive) in experiment [19] (at 0.00122 µM, OCI-C5x cells, with rucaparib 10 µM, 100% = cells with rucaparib alone); 99.5% (active) in [19] (at 0.00122 µM, OCI-C5x cells, without rucaparib). Further, the viability in [19] (at 0.00122 µM, OCI-P5x cells, with rucaparib 20 µM, 100% = cells with rucaparib alone) was 107% (inactive); in experiment [19] (at 0.00122 µM, OCI-P5x cells, without rucaparib), 106% (inactive); in [19] (at 0.00488 µM, OCI-C5x cells, with rucaparib 10 µM, 100% = cells with rucaparib alone), 121% (inactive); in experiment [19] (at 0.00488 µM, OCI-C5x cells, without rucaparib), 102% (inactive); in [19] (at 0.00488 µM, OCI-P5x cells, with rucaparib 20 µM, 100% = cells with rucaparib alone) it was 110% (inactive); in experiment [19] (at 0.00488 µM, OCI-P5x cells, without rucaparib), 99.8% (active). Moreover, the viability in experiment [19] (at 0.0195 µM, OCI-C5x cells, with rucaparib 10 µM, 100% = cells with rucaparib alone) is 109% (inactive); in experiment [19] (at 0.0195 µM, OCI-C5x cells, without rucaparib), 102% (inactive); in experiment [19] (at 0.0195 µM, OCI-P5x cells, with rucaparib 20 µM, 100% = cells with rucaparib alone), 114% (inactive); in [19] (at 0.0195 µM, OCI-P5x cells, without rucaparib), 113% (inactive); in experiment [19] (at 0.0781 µM, OCI-C5x cells, with rucaparib 10 µM, 100% = cells with rucaparib alone) it was 110% (inactive); in [19] (at 0.0781 µM, OCI-C5x cells, without rucaparib), 104% (inactive). The viability in experiment [19] (at 0.0781 µM, OCI-P5x cells, with rucaparib 20 µM, 100% = cells with rucaparib alone) is 106% (inactive); in experiment [19] (at 0.0781 µM, OCI-P5x cells, without rucaparib) it was 105% (inactive); in experiment [19] (at 0.313 µM, OCI-C5x cells, with rucaparib 10 µM, 100% = cells with rucaparib alone), 107% (inactive); in experiment [19] (at 0.313 µM, OCI-C5x cells, without rucaparib), 102% (inactive); in experiment [19] (at 0.313 µM, OCI-P5x cells, with rucaparib 20 µM, 100% = cells with rucaparib alone), 105% (inactive); in experiment [19] (at 0.313 µM, OCI-P5x cells, without rucaparib) it was 94.6% (active). Besides, the viability in experiment [19] (at 1.25 µM, OCI-C5x cells, with rucaparib 10 µM, 100% = cells with rucaparib alone) is 107% (inactive); in experiment [19] (at 1.25 µM, OCI-C5x cells, without rucaparib), 99.4% (active); in [19] (at 1.25 µM, OCI-P5x cells, with rucaparib 20 µM, 100% = cells with rucaparib alone) it was 113% (inactive); in experiment [19] (at 1.25 µM, OCI-P5x cells, without rucaparib) it was 103% (inactive); in [19] (at 5 µM, OCI-C5x cells, with rucaparib 10 µM, 100% = cells with rucaparib alone), 115% (inactive); in experiment [19] (at 5 µM, OCI-C5x cells, without rucaparib) it was 112% (inactive). The viability in [19] (at 5 µM, OCI-P5x cells, with rucaparib 20 µM, 100% = cells with rucaparib alone) is 105% (inactive); in experiment [19] (at 5 µM, OCI-P5x cells, without rucaparib), 99% (active). Further, the inhibition was -4.67% in [20] (BGB IC20 combo, at 0.005 µM); -45.8% in [20] (BGB IC40 combo, at 0.005 µM); -11.7% in [20] (BGB IC40 combo, at 0.05 µM); -27.1% (inactive) in experiment [20] (at 0.5 µM); -15.7% in [20] (cisplatin combo, at 0.05 µM); -29.5% in [20] (cisplatin combo, at 0.5 µM). In addition, the inhibition in experiment [20] (cisplatin combo, at 5 µM) was -33.3%; in [20] (measured here: 5 uM single agent, at 5 µM) it was -7.99%.

The values are drawn from PubChem BioAssay.
